USP7 inh: inhibitors of human USP7 deubiquitinase | Ubiquitin carboxyl-terminal hydrolase 7 (Homo sapiens), Q93009 | purified USP7, Ub-rhodamine cleavage fluorescence | inhibition, % at 20 µM | hit rate 0.3% among 47,000
Target sequence (Q93009 whole entry, looked up): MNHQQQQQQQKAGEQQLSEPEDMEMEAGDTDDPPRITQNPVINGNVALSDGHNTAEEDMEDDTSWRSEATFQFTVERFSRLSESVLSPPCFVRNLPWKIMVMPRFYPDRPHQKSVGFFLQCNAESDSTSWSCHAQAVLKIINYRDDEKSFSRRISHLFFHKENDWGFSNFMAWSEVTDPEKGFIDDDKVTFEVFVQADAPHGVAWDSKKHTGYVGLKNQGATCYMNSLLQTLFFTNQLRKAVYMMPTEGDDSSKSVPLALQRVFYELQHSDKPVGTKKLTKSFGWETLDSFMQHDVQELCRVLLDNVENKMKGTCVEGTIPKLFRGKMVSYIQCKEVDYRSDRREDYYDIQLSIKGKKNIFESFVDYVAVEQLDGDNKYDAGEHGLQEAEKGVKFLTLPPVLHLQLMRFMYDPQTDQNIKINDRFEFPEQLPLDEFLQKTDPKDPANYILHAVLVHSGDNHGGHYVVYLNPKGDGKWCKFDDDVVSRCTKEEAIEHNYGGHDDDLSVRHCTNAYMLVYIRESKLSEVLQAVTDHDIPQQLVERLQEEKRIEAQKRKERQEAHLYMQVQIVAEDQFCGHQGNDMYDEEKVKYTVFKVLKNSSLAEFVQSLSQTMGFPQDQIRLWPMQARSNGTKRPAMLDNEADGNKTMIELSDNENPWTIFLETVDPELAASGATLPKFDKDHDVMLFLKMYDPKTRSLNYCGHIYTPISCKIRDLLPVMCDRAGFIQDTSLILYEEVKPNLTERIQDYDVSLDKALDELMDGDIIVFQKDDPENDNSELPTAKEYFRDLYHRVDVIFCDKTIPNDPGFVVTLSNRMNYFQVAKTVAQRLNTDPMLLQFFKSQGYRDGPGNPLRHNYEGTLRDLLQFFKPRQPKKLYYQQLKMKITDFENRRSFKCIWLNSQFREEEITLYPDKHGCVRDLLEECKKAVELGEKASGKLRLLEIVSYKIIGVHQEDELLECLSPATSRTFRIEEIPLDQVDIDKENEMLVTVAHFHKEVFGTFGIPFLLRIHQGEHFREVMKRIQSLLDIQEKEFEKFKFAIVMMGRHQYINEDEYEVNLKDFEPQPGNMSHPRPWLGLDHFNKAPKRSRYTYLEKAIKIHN
USP10 block: inhibitors of human USP10 deubiquitinase; purified USP10, Ub-rhodamine fluorescence, 60 min; inhibition, % at 20 µM; hit rate 1.1% among 47,000
UCHL1 inh: inhibitors of human UCHL1 deubiquitinase | Ubiquitin carboxyl-terminal hydrolase isozyme L1 (Homo sapiens), P09936 | purified UCHL1, Ub-rhodamine cleavage fluorescence | inhibition, % at 20 µM | hit rate 0.2% among 47,000 | AID 1645859, 2021
OTUD3 inh: inhibitors of human OTUD3 deubiquitinase; hit rate 0.7% among 47,000; purified OTUD3, Ub-rhodamine fluorescence, 2 h; OTU domain-containing protein 3 (Homo sapiens), Q5T2D3; inhibition, % at 25 µM
USP28 block: inhibitors of human USP28 deubiquitinase | purified USP28, Ub-rhodamine cleavage fluorescence, 30 min | inhibition, % at 25 µM | hit rate 3% among 47,000 | AID 1645857, 2021
* hit, by the source's call; x = not tested or not shown. Sampled rows, rich in hits. Any-hit rate of the full collection: about 4.2%. Rule as the data show it: active = inhibition above about 30%; inactive = the rest.

SMILES	USP7 inh	USP10 block	UCHL1 inh	OTUD3 inh	USP28 block
CC(C)NS(=O)(=O)c1ccc(CCC(=O)Nc2ccc3c(c2)OCCO3)cc1	-9	1	-5	-5	82*
Cc1ccc(OCCn2c(=N)n(C(C)C)c3ccccc32)cc1	-3	4	0	1	78*
Cc1cnc(NC(=O)Cn2cnc3ccccc3c2=O)s1	x	2	-1	-4	-7
COc1ccc(C(=O)OCC(=O)NC2CCCc3ccccc32)cc1OC (stereo not given)	-1	-4	-1	-9	-21
O=C(Nc1cccn(Cc2c(Cl)cccc2Cl)c1=O)c1ccccc1[N+](=O)[O-]	6	6	3	15	81*
O=c1c2cnc(N3CCN(c4ccccc4)CC3)nc2ccn1Cc1ccco1	-20	29	-2	-11	-5
COc1ccc(-c2c(C)nn3c(N4CCCC(O)C4)cc(C)nc23)cc1 (stereo not given)	0	-1	3	-5	4
COc1cc(C2CCN(C(=O)c3cccc(F)c3)CC2)on1	3	0	-1	4	4
CC1=C(c2ccc(C)c(C)c2)S(=O)(=O)NC1=NCC(=O)Nc1ccc(F)cc1F	7	6	0	-1	6
COc1ccc(Nc2nc3c(S(=O)(=O)c4ccc(C)cc4)nnn3c3ccsc23)c(OC)c1	14	38*	8	13	16
O=C(Cc1ccc(-n2c(=O)c3ccccc3n(Cc3cccc([N+](=O)[O-])c3)c2=O)cc1)NC1CCCC1	18	36*	8	20	14
O=C(NCc1ccccc1F)c1ccc(Cl)c(S(=O)(=O)N2CCCCC2)c1	7	9	5	16	38*
COc1cccc(-c2ccc3nc(C4CCN(C(=O)N(C)C)CC4)nn3c2)c1	2	-1	0	6	30*
CO[C@H]1CC[C@H](O)c2c1oc1c3c4c(c(O)c1c2=O)-c1c(cc2c(Cl)c(C)n(N)c(=O)c2c1O)C[C@@H]4OCO3	3	23	10	44*	59*
COc1ccc(C2CC(=O)Nc3ccc4ccccc4c32)c(OC)c1OC (stereo not given)	0	3	2	11	7
CCOC(=O)C1=C(CN(C)Cc2ccccc2)NC(=O)NC1c1ccc(F)cc1 (stereo not given)	-10	10	7	7	20
O=c1[nH]c2ccc(NCc3ccccc3OCc3ccc(Cl)cc3)cc2[nH]1	-58	11	9	4	37*
O=C(Nc1ccc(Cl)cc1)C1C2C=CC3(O2)C1C(=O)N(C1CC1)C3C(=O)NC1CCCCC1 (stereo not given)	-6	0	-1	6	4
COc1ccc(C(=O)Nc2ccccc2C(=O)NC(Cc2ccc(O)cc2)C(=O)NNC(=O)c2ccccc2Cl)cc1 (stereo not given)	12	62*	3	75*	75*
CCC(=O)Nc1nc2cc(NC(=O)c3cc(OC)c(OC)c(OC)c3)ccc2s1	0	0	-1	-32	-23
COc1ccc(NC(=O)c2nnn(-c3cccc(C)c3)c2C)cc1	-12	8	3	19	59*
Cc1ccc(C)c(-c2cc3c(=O)n(Cc4noc(CN5CCCCC5)n4)ccn3n2)c1	0	-2	0	-15	71*
O=C(CN1C(=O)c2ccccc2Sc2ccc(C(=O)N3CCCC3)cc21)Nc1ccccc1Cl	15	11	5	-2	38*
O=C(Nc1ccc2c(c1)OCCO2)Nc1ccccc1OCc1cc(=O)n2ccccc2n1	0	-2	1	-5	8
O=C(NCCN1CCOCC1)c1cn2ccnc(-c3ccccc3)c2n1	6	-2	1	3	3
SMILES	USP7 inh	USP10 block	UCHL1 inh	OTUD3 inh	USP28 block
CCOc1ccc(CCNC(=O)c2cccc3c2C(=O)N(c2ccc(OC)cc2)C3)cc1OCC	17	22	10	8	3
Cc1ccc(-n2cc(C(=O)NCc3cccnc3)nn2)cc1C	-6	8	-1	6	19
O=C(COc1ccccc1-c1nnc(-c2ccccc2)o1)NCCc1ccco1	15	19	24	2	4
O=C(COc1nc2ccccc2nc1N1CCOCC1)Nc1cccc(S(=O)(=O)N2CCCCC2)c1	-6	-6	-11	47*	-7
Cc1cc(NC(=O)Cn2cnc3c(oc4ccccc43)c2=O)no1	6	1	3	1	x
O=C(CSc1ccc(-c2cccc([N+](=O)[O-])c2)nn1)Nc1cccc(F)c1	28	46*	7	5	40*
CCOc1cccc(C(=O)Nc2nc(-c3ccc(OCC)c(OC)c3)ns2)c1	0	-4	1	12	4
O=C(COC(=O)c1ccc2c(=O)n3c(nc2c1)CCCCC3)NCC1CCCCC1	-9	-2	1	9	41*
CC1CCN(S(=O)(=O)c2ccc3[nH]cc(C(=O)NCc4ccco4)c(=O)c3c2)CC1	3	23	6	5	20
Cc1cc(N2CCN(c3ncccn3)CC2)nc2ccc(NC(=O)Cn3nc([N+](=O)[O-])c(Br)c3C)cc12	10	33*	7	44*	42*
O=C(c1cc(Cl)ccc1Cl)N1CCN(c2ccc3nnc(-c4ccco4)n3n2)CC1	4	-2	4	8	2
O=C(COC(=O)CCc1ccc(S(=O)(=O)N2CCOCC2)cc1)Nc1ccc2c(c1)OCCO2	7	3	4	9	65*
Cc1nc(N2CCC(C)CC2)ncc1-c1cc(=O)[nH]c(N2c3ccccc3CC2C)n1 (stereo not given)	7	4	6	0	-5
Cc1ccc(NC(=O)c2ccc(C)c(C)c2)cc1C	11	6	7	12	40*
COc1ccc(CCNC(=O)c2cnc3sc4c(n3c2=O)CCCC4)cc1OC	-2	0	0	-6	40*
OCCSc1nnc(-c2cc3ccccc3[nH]2)n1-c1ccccc1	4	4	1	7	11
COc1ccc(OC)c(CNCCCN2CCOCC2)c1	7	-1	-4	-5	-5
COc1cc(OC)cc(C(=O)OCC(=O)Nc2cc(S(=O)(=O)N3CCCCC3)ccc2C)c1	3	2	4	13	10
Cc1cc(F)ccc1NS(=O)(=O)c1ccccc1C(F)(F)F	-1	4	1	4	7
CSC1=N/C(=C/c2ccccc2)C(=O)N1c1ccc(F)c(Cl)c1	8	1	1	22	14
CC[C@H](C)C[C@H]1CC[C@](O)([C@](C)(O)C(=O)N[C@@H]2C(=O)N3NCCC[C@@H]3C(=O)N(O)[C@@H](C)C(=O)NCC(=O)N3NCCC[C@H]3C(=O)N(O)[C@H](C)C(=O)O[C@H]2C(C)C)O[C@@H]1C	-142	-2	3	73*	48*
Cc1cccc(C(=O)Nc2cccc(SC(C(=O)Nc3ccc(O)c(C(=O)O)c3)c3ccccc3)c2)c1 (stereo not given)	27	31*	25	8	52*
C=C1C(=O)OC(CCCCC)C1C(=O)O (stereo not given)	-21	7	4	3	36*
